Structures are written as SMILES. Inconclusive results are not listed. Active and inactive are the calls of the source. The call rests on the fitted dose curve; in most records, active means well fitted curve in the direction sought with a large enough effect; inconclusive means small, poorly fitted or top-dose-only effect, or another doubt; inactive means no such curve, though single readings can be large; an effect the other way counts as inactive or inconclusive.

The target in assay [1] is Glutathione peroxidase 1 (Homo sapiens) (UniProt P07203). The assay can be described thus: Primary qHTS Assay for Inhibitors of Recombinant Selenoprotein Glutathione Peroxidase 1 (GPX1) (AID 1845191). Further: nearly all actives have a fitted effect of over 65% in size. Summed up:
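GR-coupled readout: NADPH consumption tracked by fluorescence, ex 340/em 450 nm, at t=0 and after 15 min at RT. Final mix 10 nM GPX1, 1 mM GSH, 0.5 mM CHP, 0.5 mM NADPH, 100 nM GR, 0.01% BSA, following 30 min enzyme–compound preincubation.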

The target in assay [2] is Luciferin 4-monooxygenase (Photinus pyralis) (UniProt P08659). Put plainly: Primary firefly luciferase (FLuc) qHTS assay for identification of artifact compounds. (AID 1845220). Further: nearly all actives have a fitted effect of over 60% in size. The following applies: outcome: dose series up to 54.1 µM unless noted. Summed up:
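D-luciferin and ATP (10 uM each, final) in Tris acetate buffer pH 7.6 were incubated with compounds for 15 min at room temperature. The reaction was started with 10 nM Photinus pyralis luciferase and luminescence read after 5 min. Percent inhibition was fitted to a 4-parameter Hill equation.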
(qHTS replaces the single test concentration by a dilution series.)

A short description of assay [3]: Primary fluorescence-based thiol-reactive (MSTI) qHTS assay for identification of artifact compounds. (AID 1845221).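 Further: thiol-reactive compounds lower the probe fluorescence signal; nearly all actives have a fitted effect of over 65% in size.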 Summed up:
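qHTS titration of compound; 4 uM MSTI, PBS pH 7.4, 2% DMSO; 1 h RT, dark; fluorescence 525/598 nm; normalized to Acetyl-MSTI and MSTI; 4-parameter Hill fit.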

Assay [4] relates to Nanoluciferase (engineered Oplophorus gracilirostris luciferase). The assay can be described thus: Primary Nanoluciferase (NLuc) qHTS assay for identification of artifact compounds. (AID 1845222). In short, it runs like this: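 Diluted conditioned medium from NLuc-expressing S16 cells treated with compounds for 15 min at room temperature, then Nano-Glo substrate added; luminescence read after 5 min. Percent inhibition versus no-enzyme and DMSO controls fitted to 4-parameter Hill equation.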

Assay [5] can be described thus: Primary redox qHTS assay for identification of artifact compounds. (AID 1845223). In short, it runs like this:
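Redox-cycling detection via DTT (250 uM final) oxidation coupled to Amplex Red (25 uM)/HRP (250 mU/mL) in HBSS. 15 min preincubation plus 30 min after DTT, room temperature. Ex/Em 525/598 nm; 4-parameter Hill fit against DMSO and 10 uM DA3003.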

A short description of assay [6]: Quantitative High-Throughput drug screen in 47 multiple myeloma cell lines against the NCATS MIPE library collection: FR4_PLB cell viability assay (AID 1918924; further: nearly all actives have a fitted effect of over 35% in size; further: potency means the concentration at half of the fitted maximal effect). In short, it runs like this:
(§1)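 We plated 500 myeloma cells per well, pinned in MIPE 4.0 compounds, and incubated for 48 hours at 37C. ATP was then quantified with CellTiter-Glo, with DMSO and media-only wells defining 100% and 0%.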

Assay [7] in a line: Quantitative High-Throughput drug screen in 47 multiple myeloma cell lines against the NCATS MIPE library collection: Delta47_JCRB cell viability assay (AID 1918925; further: nearly all actives have a fitted effect of over 45% in size; further: potency means the concentration at half of the fitted maximal effect). Summed up:
(§2)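 Inhibition of cell viability is measured here. Each line was plated at 500 cells per well, treated with MIPE 4.0 drugs, kept 48 hours at 37C, then assayed for ATP content by CellTiter-Glo luminescence.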

The nature of assay [8]: Quantitative High-Throughput drug screen in 47 multiple myeloma cell lines against the NCATS MIPE library collection: EJM_DSMZ cell viability assay (AID 1918926; further: nearly all actives have a fitted effect of over 30% in size; further: potency means the concentration at half of the fitted maximal effect). Summed up: as §2
The nature of assay [9]: Quantitative High-Throughput drug screen in 47 multiple myeloma cell lines against the NCATS MIPE library collection: AMO1_DSMZ cell viability assay (AID 1918927; further: nearly all actives have a fitted effect of over 30% in size; further: potency means the concentration at half of the fitted maximal effect). Summed up:
as §2

Assay [10] in a line: Quantitative High-Throughput drug screen in 47 multiple myeloma cell lines against the NCATS MIPE library collection: ARP1_JJKsccF8 cell viability assay (AID 1918928; further: nearly all actives have a fitted effect of over 40% in size; further: potency means the concentration at half of the fitted maximal effect). In short, it runs like this: (§3)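 Cell viability inhibition in this qHTS is measured via ATP content (CellTiter-Glo) after 48 h drug exposure at 37 °C. Wells hold 500 cells; DMSO-treated wells define 100% and medium-only wells 0%.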

Assay [11] in a line: Quantitative High-Throughput drug screen in 47 multiple myeloma cell lines against the NCATS MIPE library collection: Karpas620_DSMZ cell viability assay (AID 1918959). Further: nearly all actives have a fitted effect of over 30% in size. Further: potency means the concentration at half of the fitted maximal effect. Summed up:
as §1

The nature of assay [12]: Quantitative High-Throughput drug screen in 47 multiple myeloma cell lines against the NCATS MIPE library collection: KMM1_JCRB cell viability assay (AID 1918960). Further: nearly all actives have a fitted effect of over 30% in size. Further: potency means the concentration at half of the fitted maximal effect. In short, it runs like this: as §3
The nature of assay [13]: Quantitative High-Throughput drug screen in 47 multiple myeloma cell lines against the NCATS MIPE library collection: KHM11_PLB cell viability assay (AID 1918962). Further: nearly all actives have a fitted effect of over 35% in size. Further: potency means the concentration at half of the fitted maximal effect. In short, it runs like this:
as §1

Assay [14] in a line: Quantitative High-Throughput drug screen in 47 multiple myeloma cell lines against the NCATS MIPE library collection: JIM3_ECACC cell viability assay (AID 1918963; further: nearly all actives have a fitted effect of over 35% in size; further: potency means the concentration at half of the fitted maximal effect). In short, it runs like this:
as §1

A short description of assay [15]: Quantitative High-Throughput drug screen in 47 multiple myeloma cell lines against the NCATS MIPE library collection: INA6_PLB cell viability assay (AID 1918965; further: nearly all actives have a fitted effect of over 55% in size; further: potency means the concentration at half of the fitted maximal effect). Summed up:
(§4)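 Viability readout: CellTiter-Glo luminescence following 5 min room-temperature incubation with reagent. Prior exposure: 48 h, 37C, humidified 5% CO2, 500 cells per well.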

Assay [16] deals with Phospholipid hydroperoxide glutathione peroxidase GPX4 (Homo sapiens) (UniProt P36969). The assay can be described thus: Primary qHTS Assay for Inhibitors of Recombinant Selenoprotein Glutathione Peroxidase 4 (GPX4) (AID 1845192). Further: nearly all actives have a fitted effect of over 65% in size. Summed up:
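Steps: GPX4 plus compound, 30 min RT; add GR/GSH/NADPH master mix; start with cumene hydroperoxide; read 340/450 nm fluorescence at 0 and 15 min. Finals were 200 nM GPX4, 1 mM GSH, 0.5 mM CHP, 0.5 mM NADPH, 100 nM GR.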

Assay [17] can be described thus: Quantitative High-Throughput drug screen in 47 multiple myeloma cell lines against the NCATS MIPE library collection: Karpas417_ECACC cell viability assay (AID 1918961). Further: potency means the concentration at half of the fitted maximal effect. The note with it: Karpas417 myeloma viability, CellTiter-Glo ATP luminescence, 48 h; viability (% of DMSO): at 45.8 µM (top of the series). In short, it runs like this: as §4
For orientation: Cellular ATP, detected with luciferase, serves as a proxy for viable cell number.

Assay [18] can be described thus: Quantitative High-Throughput drug screen in 47 multiple myeloma cell lines against the NCATS MIPE library collection: ARD_JJKsccE7 cell viability assay (AID 1918929; further: potency means the concentration at half of the fitted maximal effect). Summed up: as §2
Assay [19] in a line: Quantitative High-Throughput drug screen in 47 multiple myeloma cell lines against the NCATS MIPE library collection: JIM1_ECACC cell viability assay (AID 1918964; further: potency means the concentration at half of the fitted maximal effect). In short, it runs like this:
as §2

Sequence of Glutathione peroxidase 1 (Homo sapiens) (P07203 whole entry, looked up): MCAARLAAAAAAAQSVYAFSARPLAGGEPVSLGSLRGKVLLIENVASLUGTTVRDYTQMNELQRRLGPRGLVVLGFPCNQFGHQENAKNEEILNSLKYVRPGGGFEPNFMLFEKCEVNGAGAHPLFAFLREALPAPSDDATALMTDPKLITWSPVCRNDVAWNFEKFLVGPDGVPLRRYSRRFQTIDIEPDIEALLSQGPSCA
Sequence of Phospholipid hydroperoxide glutathione peroxidase GPX4 (Homo sapiens) (P36969 whole entry, looked up): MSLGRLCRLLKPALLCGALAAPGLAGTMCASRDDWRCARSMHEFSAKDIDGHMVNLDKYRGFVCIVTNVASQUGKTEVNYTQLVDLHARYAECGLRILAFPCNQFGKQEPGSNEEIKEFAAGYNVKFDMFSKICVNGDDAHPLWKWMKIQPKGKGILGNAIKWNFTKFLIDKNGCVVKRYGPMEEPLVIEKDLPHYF

In the case of `Cc1[nH]nc2ccc(-c3cncc(OC[C@@H](N)Cc4c[nH]c5ccccc45)c3)cc12`, the Potency result in [1], in assay [3], in assay [9], in assay [11] and in assay [12] was “inactive” in each case. For the same molecule, the molecule was called inactive in assay [2], in assay [4] and in assay [5]. Moreover, the Potency is 833 nM (active) in [6]; 209 nM (active) in assay [7]; 935 nM (active) in assay [8]; 3320 nM (active) in [10]; 132 nM (active) in assay [13]; 1480 nM (active) in assay [14]. Moreover, the Potency in assay [15] was 372 nM (active).
As for `CCOP(=O)(OCC)C(C)NC(=O)N(CCCl)N=O` (stereo not given), the Potency result in [1], in assay [16], in assay [6], in assay [7], in assay [8] and in [9] was “inactive” throughout. The Potency entry in assay [10], in assay [11], in assay [12], in assay [17], in assay [13] and in assay [14] was “inactive” each time.
Take `O=C(Nc1ccncc1)C(=O)c1cn(Cc2ccc(Cl)cc2)c2ccccc12`: the Potency entry in assay [1] and in assay [16] was “inactive” throughout. Further, the Potency in [6] was 16.6 nM (active); in assay [7], 16.6 nM (active); in assay [8], 3720 nM (active); in [9] it was 16.6 nM (active); in assay [10], 74.3 nM (active); in assay [18], 41.8 nM (active). Besides, the Potency in assay [12] was 18.7 nM (active); in assay [14] it was 14.8 nM (active); in [19], 16.6 nM (active); in assay [15], 13.2 nM (active).
As for `Cc1ccccc1-n1c(Cn2cnc3c(N)ncnc32)nc2cccc(C)c2c1=O`, the Potency result in assay [1] and in assay [3] was “inactive” in each case. Besides, the molecule was called inactive in assay [2], in [4] and in assay [5]. The Potency is 6620 nM (active) in assay [6]; 105 nM (active) in assay [7]; 4180 nM (active) in assay [8]; 833 nM (active) in assay [9]; 132 nM (active) in assay [10]; 4180 nM (active) in assay [11]. Further, the Potency in assay [12] was 372 nM (active); in [17] it was 132 nM (active); in assay [14], 1050 nM (active); in assay [15], 935 nM (active).
`Cc1ccccc1-n1c(Cn2ncc3c(N)ncnc32)nc2cccc(C)c2c1=O`: the Potency entry in assay [1], in [16] and in assay [3] was “inactive” each time. For the same molecule, the outcome in assay [2], in [4] and in assay [5] was inactive. Moreover, the Potency in assay [6] was 4690 nM (active); in assay [7], 209 nM (active); in assay [8], 16600 nM (active); in assay [9], 148 nM (active); in assay [10], 4690 nM (active); in [11] it was 37.2 nM (active). The Potency in assay [12] was 372 nM (active); in assay [13], 332 nM (active); in [14] it was 418 nM (active); in assay [19] it was 66.2 nM (active); in assay [15] it was 235 nM (active).
For `CN(C)[C@@H]1C(=O)C(C(N)=O)=C(O)[C@@]2(O)C(=O)C3=C(O)c4c(O)cccc4[C@@](C)(O)[C@H]3[C@H](O)[C@@H]12`, the Potency entry in assay [1], in [16], in assay [6], in assay [8], in assay [12] and in assay [17] was “inactive” throughout. The Potency result in assay [15] is “inactive”. For the same molecule, in [13], the Potency is 7430 nM (active).
Turning to `O=S(=O)(F)Cc1ccccc1`, the Potency result in [1], in assay [16], in assay [6], in assay [8], in assay [9] and in [10] was “inactive” throughout. For the same molecule, the Potency entry in assay [11] and in assay [12] was “inactive” throughout. Besides, the Potency in assay [7] is 2960 nM (active); in assay [13], 9350 nM (active); in assay [15], 1180 nM (active).

For the origin of these results see PubChem BioAssay (NCATS).
